# GPR151 ag = human GPR151 activation; PathHunter beta-arrestin GPR151 cells, luminescence; AID 1508602; activation, % at 11.2 µM; 1% of 650,000 active; Q8TDV0; in the data active = activation above about 4.9%
# Target sequence (Q8TDV0 whole entry, looked up): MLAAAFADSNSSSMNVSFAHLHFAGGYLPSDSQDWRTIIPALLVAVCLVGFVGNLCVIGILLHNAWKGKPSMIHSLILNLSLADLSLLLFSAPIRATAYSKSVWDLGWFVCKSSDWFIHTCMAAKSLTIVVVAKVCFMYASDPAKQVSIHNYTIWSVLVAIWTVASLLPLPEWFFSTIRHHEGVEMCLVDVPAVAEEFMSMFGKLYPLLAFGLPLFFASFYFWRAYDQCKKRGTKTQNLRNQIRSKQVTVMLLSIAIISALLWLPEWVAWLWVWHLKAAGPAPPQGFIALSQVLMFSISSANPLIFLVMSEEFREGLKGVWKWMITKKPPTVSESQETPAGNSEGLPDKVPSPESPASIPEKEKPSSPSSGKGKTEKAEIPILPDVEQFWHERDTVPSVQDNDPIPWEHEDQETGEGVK
# TEAD-YAP inh = TEAD-YAP interaction inhibition | 1.4% of 640,000 active | HEK-TIYL cells, TEAD-Gal4/YAP UAS-luciferase luminescence | inhibition, % at 9.12 µM; in the data active = inhibition above about 32%
# FBW7 activator = human FBW7 E3 ligase activation, primary screen | normalized activity (activation), % at 26.1 µM | 0.13% of 650,000 active | Q969H0 | AlphaScreen FBW7–phospho-cyclin E peptide binding, activator screen; in the data active = normalized activity above about 1.9%;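 also: purified mutant Fbw7 with reduced substrate affinity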
# MITF primary = inhibitors of human MITF | AlphaScreen MITF homodimerization, bead proximity signal | O75030 | inhibition, % at 2.6 µM | 0.91% of 650,000 active; in the data active = inhibition above about 50%
# MITF confirm = confirmation of human MITF inhibitors. inhibition, % at 2.6 µM. 16% of 4,700 active. shares compounds with MITF primary. AlphaScreen MITF homodimerization, biotin/His-MITF beads;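 active = inhibition above a cutoff derived from the DMSO control wells, cut at about 28% in these data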;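 also: inhibitors lower the bead chemiluminescence by keeping MITF from dimerizing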
# AS interf DR = optically interferes with AlphaScreen signal in dose response | shares compounds with MITF primary | AlphaScreen optical interference counterscreen, cell-free | IC50, µM | 6% of 480 active | AID 1259373; call rule not given here
# AlphaScreen intf2 = AlphaScreen optical interference, counter-screen. shares compounds with MITF primary. LysRS AlphaScreen counterscreen, signal interference, triplicate. inhibition, % at 2.6 µM. 7.6% of 4,700 active;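 active = inhibition above a cutoff derived from the DMSO control wells, cut at about 30% in these data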
# Hits are given with their value; n = inactive; x = no result shown. A selection: hits, their analogues and other compounds. The true share with any hit is near 3.5%.
SMILES,GPR151 ag,TEAD-YAP inh,FBW7 activator,MITF primary,MITF confirm,AlphaScreen intf2,others
O=c1[nH]c(CN2CCOCC2)nc2scc(-c3cccs3)c12,n,n,n,n,x,x,
CNC(=S)NCC(c1ccco1)N1CCCCC1 (stereo unspecified),n,n,n,n,x,x,
CC(=O)n1c2c(c3ccccc31)OC(N)=C(C#N)C2c1cccc([N+](=O)[O-])c1 (stereo unspecified),n,n,n,57.8,n,n,
Cn1c(-c2ccc(-c3ccccc3)cc2)cnc1NCc1cccnc1,n,n,n,62.9,n,n,
Cc1ccc2nc(N3CCC(NCCc4ccccc4F)CC3)nc(C)c2c1,n,n,n,73,n,n,
Fc1ccccc1CN1CCN(Cc2cccc(Oc3ccccc3)c2)CC1,n,n,n,71.8,n,n,
CCOC(=O)c1[nH]c(C)c(CNc2ccccc2)c1C,n,n,n,60.0,n,n,
CCN(CC(=O)Nc1ccc2c(c1)OCCO2)CC(=O)Nc1ccccc1C(F)(F)F,n,n,n,89,n,n,
CCN(CC)S(=O)(=O)c1cc(C(=O)Nc2ccc(Cl)cc2)ccc1Br,n,n,n,72,n,n,
Nc1ccc(-c2cnc3c(N4CCN(C(=O)c5ccco5)CC4)nccn23)cc1,n,n,n,n,x,x,
C=CSc1sc(Cl)c(N2CCOCC2)c1[N+](=O)[O-],n,n,n,n,x,x,
Cc1ccc(-n2c(=O)c(C#N)cc3c(=O)n4cccc(C)c4nc32)cc1Cl,n,n,n,n,x,x,
NC(=O)NC(=O)CC1S/C(=N/N=C2\CSC(=O)N2)NC1=O (stereo unspecified),n,n,n,96,72,100,
CSc1nc(NN)c2c3c(sc2n1)CN(C)CC3,n,n,n,74,n,n,
CC(C)(C)C1CCc2c(sc(NC(=O)C34CC5CC(CC(C5)C3)C4)c2C(=O)Nc2ccccc2C(F)(F)F)C1 (stereo unspecified),n,n,n,n,x,x,
CCOc1ccc(NC(=O)CSc2nc3c(c(=O)n2CC)SC(C)C3)cc1 (stereo unspecified),n,n,n,n,x,x,
COc1ccc(CN2CCN(Cc3cccc(F)c3)CC2)c(OC)c1,n,n,n,85.2,n,n,
CCN(CC)C(=O)C1CCCN(Cc2cccc(F)c2)C1 (stereo unspecified),n,n,n,58,n,n,
O=C(Nc1nc(-c2ccc(Br)cc2)cs1)c1ncn[nH]1,n,n,n,63.0,44.2,78.0,
Cc1ncc(CO)c(/C=N/Nc2ccc(C(F)(F)F)cn2)c1O,n,n,n,58,n,100,
COc1ccc(OC)c(NC(=O)c2sc3nc(-c4ccc(F)cc4)cn3c2C)c1,n,n,n,n,x,x,
COc1cccc(CN2CCN(C3CCCCC3C)CC2)c1OC (stereo unspecified),n,n,n,86.5,n,n,
CCOC(=O)/C(C#N)=C/Nc1ccccc1NS(=O)(=O)c1cccc(C(C)=O)c1,n,n,n,n,x,x,
COc1ccc(CCNC(=O)CSc2nc3nc(C)c(Cc4c(F)cccc4Cl)c(C)n3n2)cc1OC,n,n,n,n,x,x,
c1ccc2sc(Nc3nc4ccccc4s3)nc2c1,n,n,n,n,x,x,
SMILES,GPR151 ag,TEAD-YAP inh,FBW7 activator,MITF primary,MITF confirm,AlphaScreen intf2,others
Cc1ccc(CNc2nc(CN(C)C3CCOC3)nc3ccccc23)cc1 (stereo unspecified),n,n,n,n,x,x,
OC(CN1C2=NCCCN2c2ccccc21)c1ccc2c(c1)OCO2 (stereo unspecified),n,n,n,n,x,x,
c1ccc2c(OCCNC3CCCC3)cccc2c1,n,n,n,n,x,x,
Cc1ccc(NCc2ccccc2O)cc1,n,n,n,n,x,x,
COc1cccc(C2C(C#N)=C(N)Oc3cc(N)ccc32)c1OC (stereo unspecified),n,n,n,n,x,x,
CC(C)CC(=O)N1CCN(Cc2ccccc2C(F)(F)F)CC1,n,n,n,58,n,n,
CCN1CCN(CCCCOc2cccc(C(C)=O)c2)CC1,n,n,n,59,n,n,
Cc1ccc(Cl)cc1N1CCN(C(=S)NCCN2CCOCC2)CC1,n,n,n,51,n,n,
Cc1cccc(-n2c(O)c(C=Nc3ccccc3I)c(=O)[nH]c2=O)c1,n,n,n,n,x,x,
Cn1cc(-c2nc(Nc3ccc(-n4cnc(N5CCOCC5)n4)cc3)ncc2Br)cn1,n,n,n,57,67,n,AS interf DR=n
O=C(NCc1ccco1)C1CCN(C(=O)c2ccc(Br)cc2)CC1,n,n,n,n,x,x,
CCCCn1nnnc1SCC(=O)Nc1cccc(C(C)=O)c1,n,n,n,68,n,n,
CC(=O)Nc1n[nH]c(-c2cc3c([nH]2)CCCC3)c1C#N,n,n,n,n,x,x,
O=S(=O)(c1ccc(F)cc1)N1CCN(Cc2cccc3ccccc23)CC1,n,n,n,82.3,n,n,
C=CCc1cc(C)ccc1OCCOCCN1CCN(C)CC1,n,n,n,59.6,n,n,
COc1ccc(N2CCN(C(=O)c3sccc3C)CC2)cc1,n,n,n,n,x,x,
Cc1ccc(C(C)(C)C)c(OCCN2CCOCC2)c1,n,n,n,65,n,n,
